“And” between values parts separate entries of the source, which are not always exact repeats. Equal values may be shown once. About 83,000 compounds went through this panel and 20% of them were active in at least one assay; those are over-represented in the sample as a whole.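 Cell lines were cultured in 96-well plates, exposed to a single compound concentration, and assessed for percent growth 48 hours later.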 The source made the active and inactive calls.

The subject of the assay is NCI-H460 lung. Description: NCI-60 one-dose screen, 48 h (100 = growth as untreated, 0 = no growth, -100 = all killed). The note with it: 10 µM. As for the experimental part: Growth inhibition of the NCI-H460 human Non-Small Cell Lung tumor cell line is measured as a screen for anti-cancer activity. Cells are grown in 96 well plates and exposed to the test compound for 48 hours. Compounds are tested at a single concentration, which is 10^-5 M for most compounds. The reported endpoint is percent growth (GI% or GIPRCNT), where numbers from 0 - 100% represent growth inhibition, and numbers from -100% - 0 represent cell death. For example, a value of 40 represents 60% growth inhibition. A value of 0 means no net growth occurred over the course of the experiment. A value of -40 indicates 40% of cells at the beginning of the experiment died by the end of the experiment. A value of -100 means all cells are dead at the end of the experiment.
NCI-60 Human Tumor Cell Lines Screen was performed using the standard one-dose NCI protocol, which is described in more detail at https://dtp.cancer.gov/discovery_development/nci-60/default.htm.
Compounds with GIPRCNT values below 10 were considered active. Activity score was based on GIPRCNT using the following formula: […]
Score is 0 for GIPRCNT values of 100 or above, 50 for GIPRCNT values of 0, and 100 for GIPRCNT values of -100.
Regarding `[Cl][Hg][c]1ccc(Cl)s1`, the growth was 83.7% (inactive).

As to `[O-][n+]1ccccc1S`, the growth is 8.67% (active).

For `O=C1C(=O)c2ccccc2-c2ccccc21`, the growth was 3.18% (active).

In the case of `S=C=NCCc1ccccc1`, the growth is 58.5% (inactive).

With `CC12OOC(c3ccccc31)c1c2ccc2ccccc12` (stereo not given), the growth is -63.2% (active).

With `CC/C(=C/c1ccc(OC)cc1)[N+](=O)[O-]`, the growth is 52.7% (inactive).

Take `O=[N+]([O-])/C=C/c1ccc([N+](=O)[O-])cc1`: the growth is 19.9% (inactive) and 102% (inactive).

For the molecule `CC(C)c1cc([N+](=O)[O-])cc([N+](=O)[O-])c1O`, the growth is 105% (inactive).

Regarding `CC(Cc1ccc2c(c1)OCO2)NN` (stereo not given), the growth is 105% (inactive).

As to `O=C(CBr)Nc1ccc(Cl)cc1`, the growth was 106% (inactive).

Consider `CC1CCC2(OC1)OC1C(O)C3C4CCC5CC(OC6OC(CO)C(OC7OC(CO)C(O)C(OC8OCC(O)C(O)C8O)C7OC7OC(CO)C(O)C(OC8OC(CO)C(O)C(O)C8O)C7O)C(O)C6O)C(O)CC5(C)C4CCC3(C)C1C2C` (stereo not given), for which the growth is 5.81% (active).

Consider `Oc1c(I)cc(I)cc1I`, for which the growth is 105% (inactive).

Turning to `O=S(=O)(F)c1ccc(Cl)cc1`, the growth is 113% (inactive).

With `COC(C(=O)C(O)C(C)O)C1Cc2cc3cc(OC4CC(OC(C)=O)C(OC5CC(O)C(OC)C(C)O5)C(C)O4)cc(O)c3c(O)c2C(=O)C1OC1CC(OC2CC(OC3CC(C)(O)C(OC(=O)C(C)C)C(C)O3)C(O)C(C)O2)C(O)C(C)O1` (stereo not given), the growth is -10.2% (active).

For the molecule `Oc1ccccc1-c1ccccc1`, the growth was 104% (inactive).

On to `COC12c3c(C)cc(O)c4c(=O)occ(c34)C(=O)C1C13COC(=O)c4c(O)cc(C)c(c41)C(=O)C2C3OC(C)=O` (stereo not given), for which the growth is 97.9% (inactive).

Take `COc1cc(/C=C\[N+](=O)[O-])ccc1O`: the growth is 96.6% (inactive) and 94% (inactive).

Regarding `C[C@@H]1C[C@@H]([C@H](O)CC2CC(=O)NC(=O)C2)C(=O)[C@@H](C)C1`, the growth is 4.51% (active).

With `O=[N+]([O-])/C=C/c1ccc(Cl)cc1[N+](=O)[O-]`, the growth was 58.4% (inactive).

For `CC[C@@H](C)[C@@H]1NC(=O)C(NC(=O)C(CC(C)C)N(C)C(=O)C2CCCN2C(=O)C(C)O)C(C)OC(=O)C(Cc2ccc(OC)cc2)N(C)C(=O)C2CCCN2C(=O)C(CC(C)C)NC(=O)C(C)C(=O)C(C(C)C)OC(=O)C[C@H]1O` (stereo not given in full), the growth is -49.7% (active).

With `O=C(CCl)Nc1ccc(Cl)cc1`, the growth was 99.8% (inactive).

For `Cc1cc(C(C)(C)c2ccc(O)c(C)c2)ccc1O`, the growth is 110% (inactive).

For the molecule `C[C@]12CC[C@H]3[C@@H](CCC4=CC(=O)CC[C@@H]43)[C@@H]1CC[C@@H]2OC(=O)N(CCCl)N=O`, the growth was -37.9% (active).

`CCOP(=O)(OCC)C(O)c1ccccc1Cl` (stereo not given): the growth was 102% (inactive).

In the case of `COc1cc(/C=C/[N+](=O)[O-])cc(OC)c1OC`, the growth is 6.31% (active).

With `O=C1CCC(=O)N1SC(Cl)(Cl)Cl`, the growth is 108% (inactive).

`O=[N+]([O-])c1ccc(N2CCOCC2)c2c1no[n+]2[O-]`: the growth was 6.53% (active).

In the case of `CN(CCCl)c1ccc(/C=C/C2=[N+](C)c3ccccc3C2(C)C)cc1`, the growth was 17.7% (inactive).

`N#CCc1ccccc1`: the growth is 106% (inactive).

Turning to `COC12C(COC(N)=O)C3=C(C(=O)C(C)=C(N)C3=O)N1CC1C2N1C` (stereo not given), the growth was -6.38% (active).

As to `NC(=O)c1cc([N+](=O)[O-])c(Cl)c([N+](=O)[O-])c1`, the growth was 107% (inactive).

Consider `CC(=O)[O][Hg][c]1c(C)c(C)cc(C)c1C`, for which the growth was -16.7% (active).

In the case of `CC[C@@]1(O)C[C@H](OC2CC(N(C)C)C(O)C(C)O2)c2c(cc3c(c2O)C(=O)c2c(O)ccc(O)c2C3=O)[C@H]1C(=O)OC` (stereo not given in full), the growth is -64% (active).

On to `COc1ccc2c(ccc3oc([N+](=O)[O-])cc32)c1`, for which the growth is -3.44% (active).

Take `Cn1c(O)c(N=O)c(=O)n(C)c1=O`: the growth is 110% (inactive) and 102% (inactive).

On to `[Cl][Hg][c]1ccc2ccccc2c1`, for which the growth was -4.3% (active).

As to `O=[P+](O)c1ccccc1`, the growth was 106% (inactive).

On to `COc1ccccc1[As]=[As]c1ccccc1OC` (stereo not given), for which the growth is -42.6% (active).

Regarding `COc1cc2c(cc1OC)C13CCN4CC5=CCOC6CC(=O)N2C1C6C5CC43` (stereo not given), the growth was 120% (inactive) and 83.2% (inactive).

For the molecule `C#CC1(O)CCC(C(C)(C)C)CC1` (stereo not given), the growth was 112% (inactive).
